# The supplement of paper PMC7858590
# “And” between values parts separate entries of the source, which are not always exact repeats. Equal values may be shown once.
# Tested on: human monocyte-derived macrophages (polarized)
# Assay: cell shape (eccentricity) Z-score vs DMSO control; higher = more elongated, M2-like morphology
# Settings: 5 µM, 24 h, cytokines present during treatment
# Protocol: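 Primary-screen hits were rescreened on polarized hMDMs with the differentiating cytokines (IL-4 + IL-13 or IFNg + TNFa) kept in the medium during treatment with compound at 5 uM for 24 h. The eccentricity Z-score vs DMSO wells is averaged over experiments.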
# [1] = macrophage state: M2-polarized (IL-4 + IL-13)
# [2] = macrophage state: M1-polarized (IFNg + TNFa)
SMILES,cell shape (Z-score) [1],cell shape (Z-score) [2]
CC(C)C1C2CCC(C2)C1N (stereo not given),-1.17,
COc1ccc(C(=O)CC2(O)C(=O)Nc3c(Cl)ccc(Cl)c32)cc1 (stereo not given),-16.1,
CCN(CC)CCOc1ccc2c(c1)C(=O)c1cc(OCCN(CC)CC)ccc1-2,,-4.84
Oc1ccc(-c2nc(-c3ccc(F)cc3)c(-c3ccncc3)[nH]2)cc1,-2.38,
C[C@@]12C[C@]3(O)O[C@H](O1)C1(COC(=O)c4ccccc4)[C@H]3C[C@@]12O[C@@H]1O[C@H](COC(=O)c2ccccc2)[C@@H](O)[C@H](O)[C@H]1O,-2.92,
Cc1cc(N2CCOCC2)cc2[nH]c(-c3c(NC[C@@H](O)c4cccc(Cl)c4)cc[nH]c3=O)nc12,,2.38
c1cc(-c2cnn3cc(-c4ccc(OCCN5CCCCC5)cc4)cnc23)ccn1,,1.96
O=C1c2ccccc2C(Cc2ccnc(F)c2)(Cc2ccnc(F)c2)c2ccccc21,1.79,
COc1ccc(S(=O)(=O)N(C(C)=O)c2ccccc2/C=C/c2cc[n+]([O-])cc2)cc1,-2.29,
CC[C@@]1(O)C(=O)OCc2c1cc1n(c2=O)Cc2cc3c([N+](=O)[O-])cccc3nc2-1,-14.4,
COc1cc(C=O)cc2c1[nH]c1ccccc12,-3.04,
O=C(CCc1ccc(O)cc1)c1c(O)cc(O)cc1O,,-3.42
Cc1c(C(N)=O)cc([N+](=O)[O-])cc1[N+](=O)[O-],,3.38
COc1cc(OC)c(/C=C/S(=O)(=O)Cc2ccc(OC)c(NCC(=O)O)c2)c(OC)c1,,-2.86
OC1(c2ccc(Cl)c(C(F)(F)F)c2)CCN(CCCC(c2ccc(F)cc2)c2ccc(F)cc2)CC1 [Penfluridol],-10.9,
NC(N)=NCCNS(=O)(=O)c1cccc2cnccc12,,-4.47
CC(C)CC1NC(=O)C(C)NC1=O (stereo not given),-2.08,
CCc1cnn2c(NCc3ccc[n+]([O-])c3)cc(N3CCCC[C@H]3CCO)nc12,,8

SMILES,cell shape (Z-score) [1],cell shape (Z-score) [2]
CC1(C)C[C@@H]1C(=O)N/C(=C\CCCCSC[C@H](N)C(=O)O)C(=O)O,,5
CC1CC(=O)c2c(ccc3c2C(=O)c2cccc(O)c2C3O)C1 (stereo not given),,-2.52
COc1ccc(-c2cc(=O)c3c(O)cc(OC)c(OC)c3o2)c(OC)c1,,-4.83
CC[C@H](Nc1ncnc2[nH]cnc12)c1nc2cccc(F)c2c(=O)n1-c1ccccc1,,-16.8
CN[C@H]1CC[C@@H](c2ccc(Cl)c(Cl)c2)c2ccccc21,-4.29,
COc1ccc(/C=C/C(=O)O)cc1OC,1.19,
CC1(CCOC2OC(CO)C(O)C(O)C2O)CCC2C(=CCC3C(C)(C(=O)O)CCCC23C)C1 (stereo not given),,-2.26
C[C@@H](Oc1cc(-c2cnn(C3CCNCC3)c2)cnc1N)c1c(Cl)ccc(F)c1Cl,,7.6
Cc1c(-c2ccnc(Nc3ccc(N4CCNCC4)cc3)n2)sc(=O)n1C,,7.79
O=Nc1c(-c2c(O)[nH]c3cc(Br)ccc23)[nH]c2ccccc12,,-13.2
O=C1Cc2c([nH]c3ccc([N+](=O)[O-])cc23)-c2ccccc2N1,,4.68
O=C1c2ccccc2-c2n[nH]c3cccc1c23,,9.54
COc1ccc([C@H]2CNC(=O)C2)cc1OC1CCCC1,,-2.33
CCN(CC)CCNC(=O)c1c(C)[nH]c(/C=C2\C(=O)Nc3ccc(F)cc32)c1C,,8.79 and 5.25
CCCCOC(=O)c1ccc(N)cc1,,-0.788
CCOc1nc2cccc(C(=O)OC(C)OC(=O)OC3CCCCC3)c2n1Cc1ccc(-c2ccccc2-c2nn[nH]n2)cc1 (stereo not given),-2.81,
CNCCC(Oc1ccc(C(F)(F)F)cc1)c1ccccc1 (stereo not given),7.81,
